The source made the active and inactive calls. How the source made its calls: active means hit-call score of the fitted dose curve at least 0.9, where 1 is the maximum; inactive means score below 0.9.
Assay: ATG_NF_kB_CIS: Attagene CIS-FACTORIAL HepG2 Assay for human Nuclear Factor Kappa B (NF-kB) (AID 2282991)
Conditions: HepG2 Attagene cis-factorial NF-kB reporter mRNA; actives raise or lower the signal
Experimental: ATG_CIS is a cell-based, multiplexed-readout assay that uses HepG2, a human liver cell line, with measurements taken at 24 hours after chemical dosing in a 24-well plate.ATG_NF_kB_CIS is one of 52 assay component(s) measured or calculated from the ATG_CIS assay. It is designed to make measurements of mRNA induction, a form of inducible reporter, as detected with fluorescence intensity signals by Reverse transcription polymerase chain reaction (RT-PCR) and Capillary electrophoresis technology.Data from the assay component ATG_NF_kB_CIS was analyzed into 1 assay endpoint. This assay endpoint, ATG_NF_kB_CIS, was analyzed with bidirectional fitting relative to DMSO as the negative control and baseline of activity. Using a type of inducible reporter, measures of mRNA for gain or loss-of-signal activity can be used to understand the reporter gene at the transcription factor-level as they relate to the gene NFKB1. Furthermore, this assay endpoint can be referred to as a primary readout, because this assay has produced multiple assay endpoints where this one serves a reporter gene function. To generalize the intended target to other relatable targets, this assay endpoint is annotated to the dna binding intended target family, where the subfamily is NF-kappa B.
Human liver HepG2 cells are transiently transfected with multiple reporter transcription units (MRTUs) in 6-well plates using FuGene 6 reagent (Roche; 3 ml FuGene/1 mg DNA). The MRTU constructs are regulated by a cis-regulating element (promoter). […] A major difference between the CIS and TRANS system is that in CIS activities of endogenous TFs are measured, whereas the TRANS assay evaluates changes in activities of exogenous, chimeric NR-Gal4 proteins. […] At the end of 24 hour incubation, total RNA was isolated using TriZol reagent (Invitrogen). The isolated RNA is then reverse-transcribed using oligo(dT) primer and Mo-MLV reverse transcriptase (Invitrogen) with DNAse I (Ambion) treatment for 30 min. The one-tenth of the produced cDNA was amplified by PCR using Taq DNA polymerase (Invitrogen) and two reporter sequence-specific primers. The PCR products were fluorescently labeled by primer extension with 6-arboxyfluorescein (6-FAM) 5'-labeled reporter sequence-specific primer (2 min at 95 C, 20 s at 68 C and 10 min at 72 C) and these products were digested with 5U of HpaI (New England Biolabs) for 2h at 37 C. The fragments were purified using Qiaquick PCR columns (Qiagen), analyzed on an ABI 3130xL genetic analyzer (Applied Biosystems) with peak positions identified by using a set of X-rhodamine (ROX)-labeled MapMarker1000 molecular weight standards (BioVentures). The raw capillary electrophoresis data was processed using Attagraph software (Attagene).

| Compound | outcome | AC50 |
| --- | --- | --- |
| Cc1cccc(C)c1NC(=O)CN1CCCC1=O | inactive | – |
| OCCCCO | inactive | – |
| C1CN2CCN1CC2 | inactive | – |
| CCN(CCO)CCO | inactive | – |
| O=C(NC(=O)c1c(F)cccc1F)Nc1cc(Cl)c(OC(F)(F)C(F)C(F)(F)F)cc1Cl (stereo not given) | inactive | – |
| CC1(C)[C@H](C(=O)O[C@H](C#N)c2cccc(Oc3ccccc3)c2)[C@@H]1/C=C(\Cl)C(F)(F)F | inactive | – |
| CCCCN(CCCCO)N=O | inactive | – |
| CC(C)(C)c1ccccc1O | – | 164 µM (active) |
| CC(C)(C1CCC(O)CC1)C1CCC(O)CC1 (stereo not given) | inactive | – |
| O=C(NC(=O)c1c(F)cccc1F)Nc1cc(Cl)c(F)c(Cl)c1F | inactive | – |
| CCCCC(CC)COC(=O)Cl (stereo not given) | inactive | – |
| CC(C)[N+](=O)[O-] | inactive | – |
| CCCCOC(C)=O | inactive | – |
| CCCCCCCCCCCCc1cccc(S(=O)(=O)O)c1 | inactive | – |
| CC(C)CP(=S)(S)CC(C)C | inactive | – |
| O=C1C=CC(=O)c2ccccc21 | inactive | – |
| CN(CCCC(O)c1cccnc1)N=O (stereo not given) | inactive | – |
| COP(=S)(OC)Oc1cc(Cl)c(I)cc1Cl | – | 55.6 µM (active) |
| C=CC(=O)OCC(COC(=O)C=C)(COC(=O)C=C)COC(=O)C=C | – | 1.96 µM (active) |
| Cc1ccc2nc3sc(=O)sc3nc2c1 | inactive | – |

| Compound | outcome | AC50 |
| --- | --- | --- |
| O=C/C(Cl)=C(/Cl)C(=O)O | – | 35.2 µM (active) |
| BrCc1ccc(Br)cc1 | inactive | – |
| CCCCOP(=O)(CCCC)OCCCC | inactive | – |
| CCOP(=O)(OCC)SCCSCC | inactive | – |
| NC(=O)c1ccc(N)nc1 | inactive | – |
| C=CCOC(N)=O | inactive | – |
| CS(=O)(=O)c1ccc(C(=O)C2C(=O)CCCC2=O)c(Cl)c1COCC(F)(F)F | inactive | – |
| CC(=Cc1ccccc1)[N+](=O)[O-] | – | 11.1 µM (active) |
| CN(N=O)c1ccc([N+](=O)[O-])cc1 | inactive | – |
| CC1(C)COP(Oc2ccccc2)OC1 | inactive | – |
| CCOc1cc(C=O)ccc1O | inactive | – |
| O=C(O)COc1ccc(Cl)cc1 | inactive | – |
| [F][Sn]([c]1ccccc1)([c]1ccccc1)[c]1ccccc1 | – | 0.685 µM (active) |
| Nc1cccnc1 | inactive | – |
| O=S1(=O)OC(c2cc(Br)c(O)c(Br)c2)(c2cc(Br)c(O)c(Br)c2)c2ccccc21 | – | 93 µM (active) |
| C[As+](C)(C)CC(=O)[O-] | inactive | – |
| O=C(Cc1ccccc1)OCCc1ccccc1 | inactive | – |
| C=CC(=O)[O][Sn]([CH2]CCC)([CH2]CCC)[CH2]CCC | inactive | – |
| CCCCCCCCCCCCCCC(Br)C(=O)O (stereo not given) | – | 50.4 µM (active) |
| O=C(NC(=O)c1c(F)cccc1F)Nc1cc(Cl)c(Oc2ncc(C(F)(F)F)cc2Cl)c(Cl)c1 | inactive | – |

— PubChem BioAssay (EPA / NIEHS)
